# Measurements: paper PMC7862700, “An all-to-all approach to the identification of sequence-specific readers for epigenetic DNA modifications on cytosine”
# Tests used:
# Assay in all cases: DAPPL (digital affinity profiling via proximity ligation, sequencing); 10 mM Tris-HCl pH 7.5, 50 mM NaCl, 1 mM DTT, 4% glycerol, room temperature, 30 min; GST-TFs on glutathione beads, 16-mer random dsDNA library, 0.1% formaldehyde crosslink after washing; high values mean tight binding
# [1] = target: T1, FLI1 (Homo sapiens, UniProt Q01543 1-452); conditions: protein: recombinant; tags: N-terminal GST; dsDNA, one strand shown
# T1 sequence: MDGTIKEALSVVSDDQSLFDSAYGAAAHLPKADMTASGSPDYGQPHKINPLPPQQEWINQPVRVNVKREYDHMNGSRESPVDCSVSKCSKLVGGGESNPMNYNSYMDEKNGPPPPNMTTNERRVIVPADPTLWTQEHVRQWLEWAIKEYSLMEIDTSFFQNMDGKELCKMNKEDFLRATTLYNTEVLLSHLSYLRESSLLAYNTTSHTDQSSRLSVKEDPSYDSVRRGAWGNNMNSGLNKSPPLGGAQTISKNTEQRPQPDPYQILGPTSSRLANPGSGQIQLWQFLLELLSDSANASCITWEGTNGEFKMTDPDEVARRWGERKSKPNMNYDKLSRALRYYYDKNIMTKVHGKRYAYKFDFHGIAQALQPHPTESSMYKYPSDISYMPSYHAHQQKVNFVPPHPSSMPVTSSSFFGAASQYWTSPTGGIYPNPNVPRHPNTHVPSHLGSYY
# Summary of the method: (§1)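 GST fusions of human transcription factors were expressed in yeast and captured with glutathione beads. Once given DNA barcodes and pooled alongside a tag-only sample, they were incubated for 30 min at room temperature with 200 nmole of a random double-stranded 16-mer DNA library in Tris/NaCl/DTT/glycerol buffer, then washed, crosslinked (0.1% formaldehyde), proximity-ligated, PCR-amplified and sequenced on an Illumina NextSeq500. The binding signal of each hexamer is its read frequency for a factor divided by its frequency for the tag-only sample.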
# [2] = target: T2, ELK1 (Homo sapiens, UniProt P19419 1-428); conditions: protein: recombinant; tags: N-terminal GST; dsDNA, one strand shown
# T2 sequence: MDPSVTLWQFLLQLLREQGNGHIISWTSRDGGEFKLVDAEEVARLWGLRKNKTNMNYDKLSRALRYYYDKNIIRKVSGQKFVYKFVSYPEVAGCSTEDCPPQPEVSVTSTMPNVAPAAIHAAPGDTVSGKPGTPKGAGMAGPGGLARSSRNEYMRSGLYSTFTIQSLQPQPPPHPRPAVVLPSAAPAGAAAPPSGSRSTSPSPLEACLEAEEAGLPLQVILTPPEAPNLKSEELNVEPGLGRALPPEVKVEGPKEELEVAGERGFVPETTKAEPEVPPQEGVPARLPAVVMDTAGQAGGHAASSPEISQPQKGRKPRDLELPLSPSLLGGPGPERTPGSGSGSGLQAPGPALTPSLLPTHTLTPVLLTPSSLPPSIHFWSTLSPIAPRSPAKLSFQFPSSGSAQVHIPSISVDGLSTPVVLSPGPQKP
# Summary of the method: as §1
# [3] = target: T3, GABPA (Homo sapiens, UniProt Q06546 1-454); conditions: protein: recombinant; tags: N-terminal GST; dsDNA, one strand shown
# T3 sequence: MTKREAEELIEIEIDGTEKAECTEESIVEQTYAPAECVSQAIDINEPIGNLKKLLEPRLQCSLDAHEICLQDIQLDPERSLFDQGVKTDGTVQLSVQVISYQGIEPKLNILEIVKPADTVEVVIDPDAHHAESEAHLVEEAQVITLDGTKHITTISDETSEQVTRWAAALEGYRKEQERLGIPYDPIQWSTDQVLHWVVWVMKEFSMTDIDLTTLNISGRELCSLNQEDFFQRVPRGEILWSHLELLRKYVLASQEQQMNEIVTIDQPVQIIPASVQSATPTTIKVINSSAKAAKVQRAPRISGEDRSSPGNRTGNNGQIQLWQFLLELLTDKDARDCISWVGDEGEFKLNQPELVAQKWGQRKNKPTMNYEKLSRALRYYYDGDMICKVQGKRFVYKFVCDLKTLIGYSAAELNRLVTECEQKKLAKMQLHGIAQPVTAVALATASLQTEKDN
# Summary of the method: as §1
# [4] = target: T4, ERG (Homo sapiens, UniProt P11308 1-479); conditions: protein: recombinant; tags: N-terminal GST; dsDNA, one strand shown
# T4 sequence: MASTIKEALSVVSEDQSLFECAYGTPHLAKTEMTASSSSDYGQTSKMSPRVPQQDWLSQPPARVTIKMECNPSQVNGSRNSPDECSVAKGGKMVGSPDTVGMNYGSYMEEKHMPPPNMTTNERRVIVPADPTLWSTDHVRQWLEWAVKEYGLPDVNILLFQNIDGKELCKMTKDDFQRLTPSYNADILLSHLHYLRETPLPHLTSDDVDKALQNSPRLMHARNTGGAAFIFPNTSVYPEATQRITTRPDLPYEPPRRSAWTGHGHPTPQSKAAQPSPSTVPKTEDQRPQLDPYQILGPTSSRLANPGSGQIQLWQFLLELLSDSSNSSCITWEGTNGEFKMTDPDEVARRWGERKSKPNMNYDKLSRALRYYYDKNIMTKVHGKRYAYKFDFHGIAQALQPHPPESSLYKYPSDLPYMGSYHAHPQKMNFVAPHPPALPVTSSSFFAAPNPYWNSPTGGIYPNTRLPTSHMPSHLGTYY
# Summary of the method: as §1
# [5] = target: ELF1 (Homo sapiens, UniProt P32519 1-619); conditions: protein: recombinant; tags: N-terminal GST; dsDNA, one strand shown
# Summary of the method: as §1
# [6] = target: T5, EHF (Homo sapiens, UniProt Q9NZC4 1-300); conditions: protein: recombinant; tags: N-terminal GST; dsDNA, one strand shown
# T5 sequence: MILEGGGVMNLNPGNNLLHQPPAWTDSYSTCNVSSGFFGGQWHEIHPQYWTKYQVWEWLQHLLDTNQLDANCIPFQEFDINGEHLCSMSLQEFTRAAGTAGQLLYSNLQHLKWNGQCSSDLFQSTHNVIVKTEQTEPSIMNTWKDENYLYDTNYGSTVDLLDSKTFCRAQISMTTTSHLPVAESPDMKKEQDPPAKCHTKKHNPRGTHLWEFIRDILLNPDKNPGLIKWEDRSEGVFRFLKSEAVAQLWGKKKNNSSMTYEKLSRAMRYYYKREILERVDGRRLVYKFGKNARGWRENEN
# Summary of the method: as §1
# [7] = target: SPI1 (Homo sapiens, UniProt P17947 1-270); conditions: protein: recombinant; tags: N-terminal GST; dsDNA, one strand shown
# Summary of the method: as §1
# [8] = target: SPIB (Homo sapiens, UniProt Q01892 1-262); conditions: protein: recombinant; tags: N-terminal GST; dsDNA, one strand shown
# Summary of the method: as §1
# [9] = target: T6, ELK3 (Homo sapiens, UniProt P41970 1-407); conditions: protein: recombinant; tags: N-terminal GST; dsDNA, one strand shown
# T6 sequence: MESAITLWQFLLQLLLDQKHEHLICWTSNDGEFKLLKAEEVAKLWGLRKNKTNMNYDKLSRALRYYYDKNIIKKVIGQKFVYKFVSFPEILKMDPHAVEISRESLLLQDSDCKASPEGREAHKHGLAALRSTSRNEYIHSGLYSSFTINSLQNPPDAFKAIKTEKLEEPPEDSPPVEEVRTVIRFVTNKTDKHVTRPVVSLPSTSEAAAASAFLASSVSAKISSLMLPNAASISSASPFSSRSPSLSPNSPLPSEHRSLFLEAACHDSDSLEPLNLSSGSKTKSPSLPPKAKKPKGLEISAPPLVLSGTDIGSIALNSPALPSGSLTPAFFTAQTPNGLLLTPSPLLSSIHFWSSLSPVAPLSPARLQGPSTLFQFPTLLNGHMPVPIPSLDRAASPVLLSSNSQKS
# Summary of the method: as §1
# [10] = target: T7, FEV (Homo sapiens, UniProt Q99581 1-238); conditions: protein: recombinant; tags: N-terminal GST; dsDNA, one strand shown
# T7 sequence: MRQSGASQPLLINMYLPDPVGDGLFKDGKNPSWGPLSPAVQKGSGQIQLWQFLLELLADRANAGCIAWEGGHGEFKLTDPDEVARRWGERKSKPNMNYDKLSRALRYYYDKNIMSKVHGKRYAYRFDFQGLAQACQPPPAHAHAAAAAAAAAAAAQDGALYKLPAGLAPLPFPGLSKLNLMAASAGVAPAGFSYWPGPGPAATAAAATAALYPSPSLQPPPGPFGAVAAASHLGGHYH
# Summary of the method: as §1
# [11] = target: ETV5 (Homo sapiens, UniProt P41161 1-510); conditions: protein: recombinant; tags: N-terminal GST; dsDNA, one strand shown
# Summary of the method: as §1
# [12] = target: HSF1 (Homo sapiens, UniProt Q00613 1-529); conditions: protein: recombinant; tags: N-terminal GST; chain copies: 3; dsDNA, one strand shown
# Summary of the method: as §1
# [13] = target: T8, SPIC (Homo sapiens, UniProt Q8N5J4 1-248); conditions: protein: recombinant; tags: N-terminal GST; dsDNA, one strand shown
# T8 sequence: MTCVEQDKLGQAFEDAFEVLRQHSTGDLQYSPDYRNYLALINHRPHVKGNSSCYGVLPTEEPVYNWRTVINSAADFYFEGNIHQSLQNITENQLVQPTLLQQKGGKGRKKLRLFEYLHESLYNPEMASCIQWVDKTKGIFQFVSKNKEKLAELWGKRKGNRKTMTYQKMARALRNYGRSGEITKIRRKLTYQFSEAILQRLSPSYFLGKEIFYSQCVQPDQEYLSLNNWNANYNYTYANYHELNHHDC
# Summary of the method: as §1
# [14] = target: ELF4 (Homo sapiens, UniProt Q99607 1-663); conditions: protein: recombinant; tags: N-terminal GST; dsDNA, one strand shown
# Summary of the method: as §1
# [15] = target: T9, ELK4 (Homo sapiens, UniProt P28324-2 1-405); conditions: protein: recombinant; tags: N-terminal GST; dsDNA, one strand shown
# T9 sequence: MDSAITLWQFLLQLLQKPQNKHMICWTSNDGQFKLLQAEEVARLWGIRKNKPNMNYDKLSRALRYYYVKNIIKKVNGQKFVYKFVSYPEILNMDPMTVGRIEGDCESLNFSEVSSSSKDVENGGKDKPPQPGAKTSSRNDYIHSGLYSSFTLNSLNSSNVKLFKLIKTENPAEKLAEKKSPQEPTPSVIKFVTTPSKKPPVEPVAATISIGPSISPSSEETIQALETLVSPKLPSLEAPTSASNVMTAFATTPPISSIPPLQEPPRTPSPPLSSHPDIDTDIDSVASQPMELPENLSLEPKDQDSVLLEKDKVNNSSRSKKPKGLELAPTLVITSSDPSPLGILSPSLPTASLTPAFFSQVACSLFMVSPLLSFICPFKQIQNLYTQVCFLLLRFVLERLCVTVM
# Summary of the method: as §1
# [16] = target: T10, ETV2 (Homo sapiens, UniProt O00321 1-342); conditions: protein: recombinant; tags: N-terminal GST; dsDNA, one strand shown
# T10 sequence: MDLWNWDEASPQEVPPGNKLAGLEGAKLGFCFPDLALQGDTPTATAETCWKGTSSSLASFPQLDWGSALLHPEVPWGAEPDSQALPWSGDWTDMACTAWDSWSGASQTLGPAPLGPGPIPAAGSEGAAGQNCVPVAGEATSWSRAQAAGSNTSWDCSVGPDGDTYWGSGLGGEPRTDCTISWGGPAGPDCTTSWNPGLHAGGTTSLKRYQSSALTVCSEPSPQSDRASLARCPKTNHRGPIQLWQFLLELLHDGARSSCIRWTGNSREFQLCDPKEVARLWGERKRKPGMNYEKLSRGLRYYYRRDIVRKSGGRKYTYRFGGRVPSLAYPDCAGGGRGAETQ
# Summary of the method: as §1
# [17] = target: T11, ELF3 (Homo sapiens, UniProt P78545 1-371); conditions: protein: recombinant; tags: N-terminal GST; dsDNA, one strand shown
# T11 sequence: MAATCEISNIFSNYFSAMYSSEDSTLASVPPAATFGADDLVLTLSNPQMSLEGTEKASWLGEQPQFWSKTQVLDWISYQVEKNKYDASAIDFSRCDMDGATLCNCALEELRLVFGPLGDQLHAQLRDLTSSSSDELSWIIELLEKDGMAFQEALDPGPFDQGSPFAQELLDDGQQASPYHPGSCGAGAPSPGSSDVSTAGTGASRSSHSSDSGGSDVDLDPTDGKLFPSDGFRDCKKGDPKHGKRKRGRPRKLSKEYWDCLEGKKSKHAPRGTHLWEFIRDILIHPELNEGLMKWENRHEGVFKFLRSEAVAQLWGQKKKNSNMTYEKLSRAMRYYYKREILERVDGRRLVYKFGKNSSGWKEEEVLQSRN
# Summary of the method: as §1
# [18] = target: ETV1 (Homo sapiens, UniProt P50549 1-477); conditions: protein: recombinant; tags: N-terminal GST; dsDNA, one strand shown
# Summary of the method: as §1
# Chain of ELF1 (P32519 whole entry): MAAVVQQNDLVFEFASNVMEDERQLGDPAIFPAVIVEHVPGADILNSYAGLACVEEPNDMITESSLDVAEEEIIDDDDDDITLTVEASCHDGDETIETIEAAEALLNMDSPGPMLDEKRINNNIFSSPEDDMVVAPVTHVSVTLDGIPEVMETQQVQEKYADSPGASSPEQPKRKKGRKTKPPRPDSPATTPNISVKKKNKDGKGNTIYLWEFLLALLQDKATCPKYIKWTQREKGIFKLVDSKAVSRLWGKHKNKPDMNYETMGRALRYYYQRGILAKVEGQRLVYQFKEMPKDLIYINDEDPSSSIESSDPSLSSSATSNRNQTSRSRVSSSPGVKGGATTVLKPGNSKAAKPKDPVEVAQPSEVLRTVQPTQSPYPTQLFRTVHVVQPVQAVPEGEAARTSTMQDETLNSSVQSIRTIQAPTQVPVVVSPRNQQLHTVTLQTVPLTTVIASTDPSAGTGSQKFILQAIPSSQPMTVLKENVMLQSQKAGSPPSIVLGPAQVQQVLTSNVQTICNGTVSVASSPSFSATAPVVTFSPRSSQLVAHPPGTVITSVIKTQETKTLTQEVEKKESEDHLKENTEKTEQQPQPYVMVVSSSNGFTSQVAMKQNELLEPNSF
# Chain of SPIB (Q01892 whole entry): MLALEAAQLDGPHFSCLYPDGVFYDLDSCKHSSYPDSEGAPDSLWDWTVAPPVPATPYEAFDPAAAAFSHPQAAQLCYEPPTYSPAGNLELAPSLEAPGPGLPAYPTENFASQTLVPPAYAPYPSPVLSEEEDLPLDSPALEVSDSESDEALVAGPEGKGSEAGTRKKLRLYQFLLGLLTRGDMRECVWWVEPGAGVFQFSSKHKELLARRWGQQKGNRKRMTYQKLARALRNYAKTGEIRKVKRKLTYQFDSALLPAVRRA
# Chain of ETV5 (P41161 whole entry): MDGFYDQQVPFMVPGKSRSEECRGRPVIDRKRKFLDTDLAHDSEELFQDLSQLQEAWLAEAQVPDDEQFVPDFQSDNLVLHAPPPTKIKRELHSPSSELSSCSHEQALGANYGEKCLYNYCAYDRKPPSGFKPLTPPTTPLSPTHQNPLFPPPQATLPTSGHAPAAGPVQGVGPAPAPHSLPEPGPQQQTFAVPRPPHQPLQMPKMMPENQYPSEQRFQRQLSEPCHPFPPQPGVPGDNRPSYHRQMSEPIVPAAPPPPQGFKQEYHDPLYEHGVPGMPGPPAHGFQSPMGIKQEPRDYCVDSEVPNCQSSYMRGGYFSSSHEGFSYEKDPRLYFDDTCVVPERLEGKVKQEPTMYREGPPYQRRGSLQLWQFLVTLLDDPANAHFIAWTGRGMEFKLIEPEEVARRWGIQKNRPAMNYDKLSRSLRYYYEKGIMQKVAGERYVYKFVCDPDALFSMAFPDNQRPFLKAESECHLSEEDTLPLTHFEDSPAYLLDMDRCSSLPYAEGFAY
# Chain of ELF4 (Q99607 whole entry): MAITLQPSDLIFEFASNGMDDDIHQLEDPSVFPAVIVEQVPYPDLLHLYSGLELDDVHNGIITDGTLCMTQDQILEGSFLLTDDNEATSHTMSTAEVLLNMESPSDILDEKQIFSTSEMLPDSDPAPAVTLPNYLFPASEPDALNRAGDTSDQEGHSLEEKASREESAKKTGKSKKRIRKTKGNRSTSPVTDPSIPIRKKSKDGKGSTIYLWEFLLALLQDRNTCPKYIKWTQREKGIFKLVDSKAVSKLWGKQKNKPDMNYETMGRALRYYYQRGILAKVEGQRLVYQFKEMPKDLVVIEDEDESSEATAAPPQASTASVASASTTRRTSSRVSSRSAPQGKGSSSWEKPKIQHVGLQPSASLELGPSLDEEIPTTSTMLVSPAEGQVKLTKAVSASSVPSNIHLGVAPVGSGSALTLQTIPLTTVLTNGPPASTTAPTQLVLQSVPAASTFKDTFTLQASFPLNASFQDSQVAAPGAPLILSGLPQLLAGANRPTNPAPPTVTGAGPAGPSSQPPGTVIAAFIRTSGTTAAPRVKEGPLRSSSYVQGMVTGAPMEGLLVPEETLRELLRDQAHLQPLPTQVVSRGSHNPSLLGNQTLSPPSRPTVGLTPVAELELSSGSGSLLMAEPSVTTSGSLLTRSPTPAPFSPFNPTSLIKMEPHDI
# Chain of ETV1 (P50549 whole entry): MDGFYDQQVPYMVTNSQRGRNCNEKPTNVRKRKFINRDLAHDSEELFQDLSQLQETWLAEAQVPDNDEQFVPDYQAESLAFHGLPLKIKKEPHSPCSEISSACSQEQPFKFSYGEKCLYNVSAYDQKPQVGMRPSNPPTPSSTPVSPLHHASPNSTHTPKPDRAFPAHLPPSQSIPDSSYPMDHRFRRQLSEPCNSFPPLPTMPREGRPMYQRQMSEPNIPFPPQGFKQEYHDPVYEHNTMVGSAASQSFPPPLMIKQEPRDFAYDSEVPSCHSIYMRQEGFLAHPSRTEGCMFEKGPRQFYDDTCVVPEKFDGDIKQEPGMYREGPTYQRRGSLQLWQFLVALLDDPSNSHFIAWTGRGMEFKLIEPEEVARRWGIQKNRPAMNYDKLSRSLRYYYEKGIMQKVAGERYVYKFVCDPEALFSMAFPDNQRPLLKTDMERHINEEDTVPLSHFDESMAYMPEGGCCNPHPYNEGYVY
# Chain of HSF1 (Q00613 whole entry): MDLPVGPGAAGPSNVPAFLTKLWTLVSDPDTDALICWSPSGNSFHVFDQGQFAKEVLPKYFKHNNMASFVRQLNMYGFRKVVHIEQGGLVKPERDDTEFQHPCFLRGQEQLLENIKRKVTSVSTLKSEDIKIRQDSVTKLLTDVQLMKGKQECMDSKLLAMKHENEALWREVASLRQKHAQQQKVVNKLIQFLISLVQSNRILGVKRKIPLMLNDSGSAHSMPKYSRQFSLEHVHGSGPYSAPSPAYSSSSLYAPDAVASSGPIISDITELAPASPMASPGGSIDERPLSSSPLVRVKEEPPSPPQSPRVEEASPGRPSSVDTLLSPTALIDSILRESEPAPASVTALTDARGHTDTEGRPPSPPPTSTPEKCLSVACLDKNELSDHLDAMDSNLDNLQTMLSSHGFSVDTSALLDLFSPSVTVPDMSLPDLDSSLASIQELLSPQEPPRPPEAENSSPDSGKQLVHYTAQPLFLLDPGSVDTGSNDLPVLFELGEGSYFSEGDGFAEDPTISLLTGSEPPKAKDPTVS
sequence,measurement,setting,value
GAACAC,binding signal,[1],"1.25 fold enrichment (6-mer frequency, TF over GST control)"
same,binding signal,[2],"1.19 fold enrichment (6-mer frequency, TF over GST control)"
same,binding signal,[3],"1.13 fold enrichment (6-mer frequency, TF over GST control)"
same,binding signal,[4],"1.17 fold enrichment (6-mer frequency, TF over GST control)"
same,binding signal,[5],"1.19 fold enrichment (6-mer frequency, TF over GST control)"
same,binding signal,[6],"1.12 fold enrichment (6-mer frequency, TF over GST control)"
same,binding signal,[7],"1.16 fold enrichment (6-mer frequency, TF over GST control)"
same,binding signal,[8],"1.2 fold enrichment (6-mer frequency, TF over GST control)"
same,binding signal,[9],"1.08 fold enrichment (6-mer frequency, TF over GST control)"
same,binding signal,[10],"1.08 fold enrichment (6-mer frequency, TF over GST control)"
same,binding signal,[11],"1.08 fold enrichment (6-mer frequency, TF over GST control)"
same,binding signal,[12],"1.21 fold enrichment (6-mer frequency, TF over GST control)"
same,binding signal,[13],"1.18 fold enrichment (6-mer frequency, TF over GST control)"
same,binding signal,[14],"1.13 fold enrichment (6-mer frequency, TF over GST control)"
same,binding signal,[15],"1.17 fold enrichment (6-mer frequency, TF over GST control)"
same,binding signal,[16],"1.33 fold enrichment (6-mer frequency, TF over GST control)"
same,binding signal,[17],"1.13 fold enrichment (6-mer frequency, TF over GST control)"
same,binding signal,[18],"1.18 fold enrichment (6-mer frequency, TF over GST control)"
